# Measured values taken from PubChem BioAssay (NCATS).
# Results filed as inconclusive are left out. Activity calls are given as the source filed them. Unless noted, the call rests on the fitted dose curve; in most records, active means well fitted curve in the direction sought with a large enough effect; inconclusive means small, poorly fitted or top-dose-only effect, or another doubt; inactive means no such curve, though single readings can be large; an effect the other way counts as inactive or inconclusive.
# What was measured:
# [1] = Quantitative High-Throughput drug screen in 47 multiple myeloma cell lines against the NCATS MIPE library collection: PCM6_Riken cell viability assay (AID 1919870); further: nearly all actives have a fitted effect of over 30% in size; further: potency means the concentration at half of the fitted maximal effect
# Method in brief: (§1)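 MIPE 4.0 approved/investigational drugs; 500 cells/well; 48 h 37 °C humidified 5% CO2; CTG luminescence readout; DMSO = 100%, media = 0% viability.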
# [2] = Quantitative High-Throughput drug screen in 47 multiple myeloma cell lines against the NCATS MIPE library collection: RPMI8226_ATCC cell viability assay (AID 1919871); further: nearly all actives have a fitted effect of over 30% in size; further: potency means the concentration at half of the fitted maximal effect
# Method in brief: as §1
# [3] = Quantitative High-Throughput drug screen in 47 multiple myeloma cell lines against the NCATS MIPE library collection: OPM2_DSMZ cell viability assay (AID 1919872); further: nearly all actives have a fitted effect of over 30% in size; further: potency means the concentration at half of the fitted maximal effect
# Method in brief: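 Relative luminescence from CellTiter-Glo served as the viability signal, referenced to DMSO-treated (100%) and cell-free medium (0%) controls. Treatment lasted 48 hours at 37C with 500 cells per well.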
# [4] = Quantitative High-Throughput drug screen in 47 multiple myeloma cell lines against the NCATS MIPE library collection: KMS28BM_JCRB cell viability assay (AID 1919874); further: nearly all actives have a fitted effect of over 35% in size; further: potency means the concentration at half of the fitted maximal effect
# Method in brief: as §1
# [5] = qHTS drug screen for cell cycle checkpoint inhibitors in PARPi-resistant BRCA-mutant ovarian cancer cell lines. (AID 1963452; calls by dose curve); conditions: PEO1/OlaR viability, CellTiter-Glo luminescence, 96 h, stronger effect = lower value
# Method in brief: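 PEO1, PEO4 and PEO1/OlaR ovarian cancer cells, 600 per well, exposed 96 h at 37C to a dilution series. Viability read by CellTiter-Glo luminescence, normalized to DMSO and empty wells; activity summarized as Z-AUC.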
# [6] = Quantitative High-Throughput drug screen in 47 multiple myeloma cell lines against the NCATS MIPE library collection: KMS11_JCRBsus cell viability assay (AID 1919873); further: nearly all actives have a fitted effect of over 50% in size; further: potency means the concentration at half of the fitted maximal effect
# Method in brief: as §1
# [7] = qHTS for identification of novel therapeutic agents for treatment of microphthalmiaassociated transcription factor (MiT) renal cell carcinoma (RCC) (AID 1963991); conditions: CellTiter-Glo, 48 h, stronger effect = lower value;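 further: curves scaled with 100% = DMSO viability and 0% = empty wells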
# Method in brief: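 UOK109/UOK124/UOK145 (TFE3 fusions, three partners); 500 cells/well; MIPE v4.0, 1912 cpds, 11 conc.; 48 h, 37 C; CellTiter-Glo, 15 min RT; lum. Norm.: DMSO 100%, empty 0%.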
# [8] = target: Cytochrome P450 2D6 (Homo sapiens) (UniProt P10635); experiment: qHTS for inhibitors of CYP2D6 against the NCATS DSHEA and TCM libraries (AID 1919972); further: on the % scale 0 is the no-effect control and ±100 the full control effect
# Chain of Cytochrome P450 2D6 (Homo sapiens) (P10635 whole entry, looked up): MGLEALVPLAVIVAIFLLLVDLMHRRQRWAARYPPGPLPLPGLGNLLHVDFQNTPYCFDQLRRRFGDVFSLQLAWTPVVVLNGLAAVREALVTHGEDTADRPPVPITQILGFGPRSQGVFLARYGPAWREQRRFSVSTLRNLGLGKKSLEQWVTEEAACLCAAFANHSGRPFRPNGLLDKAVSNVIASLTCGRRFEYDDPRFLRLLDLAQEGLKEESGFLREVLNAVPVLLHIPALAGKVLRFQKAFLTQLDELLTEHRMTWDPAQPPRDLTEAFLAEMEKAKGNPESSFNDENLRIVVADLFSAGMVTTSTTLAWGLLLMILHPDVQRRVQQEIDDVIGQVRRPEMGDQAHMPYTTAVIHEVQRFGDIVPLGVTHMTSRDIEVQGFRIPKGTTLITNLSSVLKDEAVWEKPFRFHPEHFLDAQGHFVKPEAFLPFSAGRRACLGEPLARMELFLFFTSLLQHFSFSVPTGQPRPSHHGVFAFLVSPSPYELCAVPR
# Method in brief: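 Luminescent P450-Glo read-out of CYP2D6 turnover of a luciferin substrate after NADPH-driven reaction of 30-45 min at room temperature. Compounds were first preincubated 15 min with enzyme at titrated concentrations; quinidine was the intraplate control.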
# [9] = target: Cytochrome P450 2C9 (Homo sapiens) (UniProt P11712); experiment: qHTS for inhibitors of CYP2C9 against the NCATS DSHEA and TCM libraries (AID 1919973); further: potency means the concentration at half of the fitted maximal effect
# Chain of Cytochrome P450 2C9 (Homo sapiens) (P11712 whole entry, looked up): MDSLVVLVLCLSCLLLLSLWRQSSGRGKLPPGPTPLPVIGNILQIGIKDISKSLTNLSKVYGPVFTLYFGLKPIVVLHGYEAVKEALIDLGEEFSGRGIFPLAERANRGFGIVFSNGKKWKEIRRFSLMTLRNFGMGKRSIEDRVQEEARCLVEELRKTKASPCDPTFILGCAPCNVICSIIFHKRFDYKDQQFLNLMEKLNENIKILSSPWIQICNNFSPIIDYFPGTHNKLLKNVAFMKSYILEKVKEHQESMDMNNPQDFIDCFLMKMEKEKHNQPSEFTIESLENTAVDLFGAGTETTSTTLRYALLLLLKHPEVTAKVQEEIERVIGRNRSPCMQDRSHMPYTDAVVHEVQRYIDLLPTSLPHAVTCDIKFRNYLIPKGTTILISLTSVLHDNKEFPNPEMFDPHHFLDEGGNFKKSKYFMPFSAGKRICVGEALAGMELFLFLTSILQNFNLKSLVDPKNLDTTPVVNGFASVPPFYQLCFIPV
# Method in brief: (§2)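 Luminescent P450-Glo format: compounds preincubated 15 min with enzyme and luciferin substrate, reaction run 30-45 min after NADPH regeneration solution. Intraplate controls: ketoconazole for CYP3A4 and CYP2C19, sulfaphenazole for CYP2C9.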
# [10] = target: Cytochrome P450 2C19 (Homo sapiens) (UniProt P33261); experiment: qHTS for inhibitors of CYP2C19 against the NCATS DSHEA and TCM libraries (AID 1919974);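 further: luminescence from luciferin released by CYP2C19 oxidation of a pro-luciferin substrate; potency means the concentration at half of the fitted maximal effect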
# Chain of Cytochrome P450 2C19 (Homo sapiens) (P33261 whole entry, looked up): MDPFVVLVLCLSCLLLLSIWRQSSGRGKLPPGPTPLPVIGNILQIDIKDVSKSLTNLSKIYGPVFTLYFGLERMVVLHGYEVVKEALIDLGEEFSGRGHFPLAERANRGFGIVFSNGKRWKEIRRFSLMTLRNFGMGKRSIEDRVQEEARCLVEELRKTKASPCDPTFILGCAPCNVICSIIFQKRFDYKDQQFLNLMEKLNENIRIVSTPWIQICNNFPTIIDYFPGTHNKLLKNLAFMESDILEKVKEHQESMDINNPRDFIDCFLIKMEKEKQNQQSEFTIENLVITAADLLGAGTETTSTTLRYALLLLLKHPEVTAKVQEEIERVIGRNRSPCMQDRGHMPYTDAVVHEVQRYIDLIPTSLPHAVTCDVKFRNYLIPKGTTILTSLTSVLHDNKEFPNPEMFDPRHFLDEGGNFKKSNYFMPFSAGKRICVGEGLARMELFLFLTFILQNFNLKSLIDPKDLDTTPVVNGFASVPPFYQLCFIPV
# Method in brief: as §2
# [11] = KB-3-1 P-gp reporter qHTS against the NCATS DSHEA and TCM libraries (AID 1919975); further: 0% is about no effect
# Method in brief: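 Parental KB-3-1 cells, 500 cells/well, in DMEM with 10% FBS, exposed 72 h at 37 C to compounds in concentration-response. Viability read by CellTiter-Glo luminescence after 30 min at room temperature.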
# [12] = qHTS Counterscreen for compound interference against the NCATS DSHEA and TCM libraries (AID 1919978); conditions: firefly luciferase detection reagent interference, luminescence;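 further: compounds preincubated with 1 µM D-luciferin or buffer before detection reagent; % of control where 0% means no effect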
# Method in brief: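 Firefly luciferase detection reagent was added after compounds (19.5 nM–39.8 uM final) had been incubated 15 min at room temperature with 1 uM D-luciferin or with 100 mM phosphate buffer alone. Luminescence was read after 30 min at room temperature.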
# [13] = Dual reporter qHTS for agonist of Pregnane X Receptor (hPXR) against the NCATS DSHEA and TCM libraries: Fluorescence readout (AID 1920058); further: 0% is about no effect
# Method in brief: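 hPXR-Luc HepG2 cells, 2000/well in charcoal-stripped serum, attached 5 h, dosed for ~24 h at 37 °C. Fluorescence read is CellTiter-Fluor viability (Ex/Em 405/540 nm); rifampicin positive, tetraoctyl ammonium bromide (92 µM) cytotoxicity controls.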
# [14] = target: Nuclear receptor subfamily 1 group I member 2 (Homo sapiens) (UniProt O75469); experiment: Dual reporter qHTS for antagonist of Pregnane X Receptor (hPXR) against the NCATS DSHEA and TCM libraries: Luminescence Readout (AID 1920060);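 further: HepG2 cells carrying hPXR luciferase reporter stimulated with rifampicin at 2 µM; 0% is about no effect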
# Chain of Nuclear receptor subfamily 1 group I member 2 (Homo sapiens) (O75469 whole entry, looked up): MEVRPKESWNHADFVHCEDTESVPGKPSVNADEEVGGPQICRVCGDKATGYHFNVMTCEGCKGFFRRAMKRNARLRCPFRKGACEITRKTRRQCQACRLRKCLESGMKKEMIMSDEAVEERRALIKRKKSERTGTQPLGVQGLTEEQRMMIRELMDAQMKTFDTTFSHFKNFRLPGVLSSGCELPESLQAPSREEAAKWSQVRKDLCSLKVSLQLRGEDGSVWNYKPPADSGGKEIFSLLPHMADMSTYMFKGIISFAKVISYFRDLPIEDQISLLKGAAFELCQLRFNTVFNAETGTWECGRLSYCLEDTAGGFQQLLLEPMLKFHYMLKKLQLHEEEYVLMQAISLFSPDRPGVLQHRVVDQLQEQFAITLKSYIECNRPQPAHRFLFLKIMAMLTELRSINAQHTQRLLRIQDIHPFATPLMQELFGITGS
# Method in brief: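 HepG2 hPXR-Luc, 2000 cells/well, charcoal-stripped FBS medium; 5 h attach; RIF 2 uM final; 24 h 37C/5% CO2; CellTiter-Fluor 1 h, fluor 405/540; ONE-Glo 30 min RT, lum.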
# [15] = measured here: PEO1 parental Z-AUC
# [16] = TFE3-RCC UOK109 viability, measured here: UOK109 Z-AUC
# [17] = TFE3-RCC viability, measured here: UOK124 Z-AUC
# [18] = TFE3-RCC viability, measured here: UOK145 Z-AUC
structure (smiles),measurement,setting,value
Cc1ccc(C2=Nc3ccc(Cl)cc3OC2)cc1,Potency,[1],7.43 µM (active)
same,Potency,[2],1.87 µM (active)
same,Potency,[3],inactive
same,Potency,[4],inactive
same,Z-AUC,[5],1.28 (inactive)
same,Z-AUC,[5]; [15],0.878
same,Z-AUC,[5]; measured here: PEO4 Z-AUC,0.727
COC1CCC(C(=O)c2ccc3nc4c(cc3c2)CCCO4)CC1 (stereo not given),Potency,[1],16.6 µM (active)
same,Potency,[2],20.9 µM (active)
same,Potency,[3],23.5 µM (active)
same,Potency,[6],20.9 µM (active)
same,Z-AUC,[5],-0.16 (inactive)
same,Z-AUC,[5]; [15],-0.298
same,Z-AUC,[5]; measured here: PEO4 Z-AUC,0.0226
N[C@@H](CC(=O)N1CCn2c(nnc2C(F)(F)F)C1)Cc1cc(F)c(F)cc1F,Potency,[1],inactive
same,Potency,[2],inactive
same,Potency,[3],inactive
same,Potency,[6],inactive
same,Potency,[4],4.69 µM (active)
same,Z-AUC,[5],0.69 (inactive)
same,Z-AUC,[5]; [15],0.734
same,Z-AUC,[5]; measured here: PEO4 Z-AUC,0.789
same,z-score,[7]; [16],0.736
same,z-score,[7]; [17],0.907
same,z-score,[7]; [18],0.666
NC1(C(=O)N[C@@H](CCO)c2ccc(Cl)cc2)CCN(c2ncnc3[nH]ccc23)CC1,Potency,[1],5.26 µM (active)
same,Potency,[2],6.62 µM (active)
same,Potency,[3],13.2 µM (active)
same,Potency,[4],0.372 µM (active)
same,Z-AUC,[5],-0.465 (inactive)
same,Z-AUC,[5]; [15],0.588
same,Z-AUC,[5]; measured here: PEO4 Z-AUC,0.532
CNC(=O)c1ccc2c(C(=Nc3cccc(CN(C)C)c3)c3ccccc3)c(O)[nH]c2c1,Potency,[1],16.6 µM (active)
same,Potency,[2],13.2 µM (active)
same,Potency,[3],inactive
same,Potency,[4],8.33 µM (active)
C[C@]12C=CC(=O)C=C1CC[C@@H]1[C@@H]2[C@@H](O)C[C@@]2(C)[C@@H]1CC[C@]2(O)C(=O)CO,Potency,[1],inactive
same,Potency,[2],0.187 µM (active)
same,Potency,[3],inactive
same,Potency,[4],inactive
CC(NCCc1ccc(O)cc1)C(O)c1ccc(O)cc1 (stereo not given),Potency,[1],inactive
same,Potency,[2],inactive
same,Potency,[3],inactive
same,Potency,[6],inactive
same,Potency,[4],inactive
same,Z-AUC,[5],-0.504 (inactive)
same,Z-AUC,[5]; [15],0.762
same,Z-AUC,[5]; measured here: PEO4 Z-AUC,0.7
same,z-score,[7]; [16],0.72
same,z-score,[7]; [17],0.96
same,z-score,[7]; [18],2.38
O=C(NCCCCN1CCOCC1)c1cc2ccccc2o1,Potency,[1],inactive
same,Potency,[2],inactive
same,Potency,[3],inactive
same,Potency,[6],inactive
same,Potency,[4],inactive
same,Z-AUC,[5],1.41 (inactive)
same,Z-AUC,[5]; [15],1.22
same,Z-AUC,[5]; measured here: PEO4 Z-AUC,1.23
same,z-score,[7]; [16],0.969
same,z-score,[7]; [17],0.64
same,z-score,[7]; [18],0.273
Cc1cccc2c1CC[C@H](CN1CCC(c3c(Cl)cccc3Cl)CC1)C[C@@H]2O,Potency,[1],18.7 µM (active)
same,Potency,[2],16.6 µM (active)
same,Potency,[6],14.8 µM (active)
same,Potency,[4],14.8 µM (active)
O=c1cc(-c2ccc(O)c(O)c2)oc2cc(O)cc(O)c12,Potency,[1],inactive
same,Potency,[2],inactive
same,Potency,[6],inactive
same,Potency,[4],inactive
same,outcome,[8],inactive
same,Potency,[9],11.2 µM (active)
same,Potency,[10],7.94 µM (active)
same,outcome,[11],inactive
same,max response,[12],-0.391% (inactive)
same,Potency,[13],inactive
same,outcome,[14],inactive
same,Z-AUC,[5],0.185 (inactive)
same,Z-AUC,[5]; [15],0.49
same,Z-AUC,[5]; measured here: PEO4 Z-AUC,0.398
CC1(C)C(N(O)C(=O)Nc2ccc(Cl)cc2)N(c2ccc(Cl)cc2)C(=O)N1CC(=O)NN=CC=Cc1ccc([N+](=O)[O-])o1 (stereo not given),Potency,[1],9.35 µM (active)
same,Potency,[2],11.8 µM (active)
same,Potency,[6],6.62 µM (active)
same,Potency,[4],8.33 µM (active)
Nc1ccn([C@@H]2O[C@H](CO)[C@@H](O)[C@H]2O)c(=O)n1,Potency,[1],inactive
same,Potency,[2],inactive
same,Potency,[6],inactive
same,Potency,[4],inactive
same,Z-AUC,[5],0.821 (inactive)
same,Z-AUC,[5]; [15],1.45
same,Z-AUC,[5]; measured here: PEO4 Z-AUC,1.4
CC(=O)OCC(=O)[C@@]12OC(C)(C)O[C@H]1C[C@H]1[C@@H]3C[C@H](F)C4=CC(=O)C=C[C@]4(C)[C@@]3(F)[C@@H](O)C[C@@]12C,Potency,[1],inactive
same,Potency,[2],0.0083 µM (active)
same,Potency,[6],0.0166 µM (active)
same,Potency,[4],inactive
CCCCCOC(=O)Nc1nc(=O)n([C@@H]2O[C@H](C)[C@@H](O)C2O)cc1F (stereo not given in full),Potency,[1],inactive
same,Potency,[2],inactive
same,Potency,[3],inactive
same,z-score,[7]; [16],0.259
same,z-score,[7]; [17],0.348
same,z-score,[7]; [18],0.317
Cc1ccc2c(=O)c3cccc(CC(=O)O)c3oc2c1C,Potency,[1],23.5 µM (active)
same,Potency,[2],inactive
same,Potency,[6],inactive
same,Potency,[4],inactive
same,Z-AUC,[5],0.508 (inactive)
same,Z-AUC,[5]; [15],0.654
same,Z-AUC,[5]; measured here: PEO4 Z-AUC,0.37
CO[C@H]1C=CO[C@@]2(C)Oc3c(C)c(O)c4c(O)c(c(C=NN5CCN(C)CC5)c(O)c4c3C2=O)NC(=O)C(C)=CC=C[C@H](C)[C@H](O)[C@@H](C)[C@@H](O)[C@@H](C)[C@H](OC(C)=O)[C@H]1C,Potency,[1],inactive
same,Potency,[2],inactive
same,Potency,[3],inactive
same,Potency,[4],inactive
same,z-score,[7]; [16],2.16
same,z-score,[7]; [17],2
same,z-score,[7]; [18],1.3
CC[C@H](C)C(=O)O[C@H]1C[C@H](O)C=C2C=C[C@H](C)[C@H](CC[C@@H](O)C[C@@H](O)CC(=O)O)[C@H]21,Potency,[1],inactive
same,Potency,[2],inactive
same,Potency,[3],inactive
same,z-score,[7]; [16],0.594
same,z-score,[7]; [17],0.809
same,z-score,[7]; [18],0.248
O=C(O)Cc1cccc(OCCCN(Cc2cccc(C(F)(F)F)c2Cl)CC(c2ccccc2)c2ccccc2)c1,Potency,[1],18.7 µM (active)
same,Potency,[2],23.5 µM (active)
same,Potency,[3],inactive
same,Z-AUC,[5],-0.299 (inactive)
same,Z-AUC,[5]; [15],0.225
same,Z-AUC,[5]; measured here: PEO4 Z-AUC,0.165
same,z-score,[7]; [16],-0.604
same,z-score,[7]; [17],0.0786
same,z-score,[7]; [18],0.416
